The panel holds about 83,000 compounds, 20% with a hit somewhere; the sample as a whole holds those more often.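 The test compound was applied at a single concentration to cells in 96-well plates for 48 hours, and percent growth was recorded.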 Values without a mark were called inactive. Active and inactive are the calls of the source. How the source made its calls: active means growth percent below 10; inactive means the rest.
Legend:
Test in all cases: NCI-60 one-dose screen, 48 h (100 = growth as untreated, 0 = no growth, -100 = all killed)
Details in all cases: 10 µM unless noted
[1] = system: NCI-H23 lung
[2] = system: NCI-H226 lung
[3] = system: NCI-H322M lung
[4] = system: HOP-62 NSCLC
[5] = system: NCI-H460 lung
[6] = system: HOP-92 NSCLC
[7] = system: NCI-H522 lung
[8] = system: A549/ATCC NSCLC
[9] = system: 786-0 renal
[10] = system: COLO 205 colon
[11] = system: DU-145 prostate
[12] = system: K-562 leukemia
[13] = system: MALME-3M melanoma
[14] = system: MDA-MB-231 breast
[15] = system: RXF 393 renal
[16] = system: SF-268 CNS
[17] = system: SF-295 CNS
[18] = system: SF-539 CNS
[19] = system: UACC-257 melanoma
[20] = system: M14 melanoma

Row | SMILES | growth [1] | growth [2] | growth [3] | growth [4] | growth [5] | growth [6] | growth [7] | growth [8] | growth [9] | growth [10] | growth [11] | growth [12] | growth [13] | growth [14] | growth [15] | growth [16] | growth [17] | growth [18] | growth [19] | growth [20]
1 | O=C(Nc1ccc(-c2ccc3c(c2)NC(=O)/C3=C\c2ccc[nH]2)cc1)Nc1ccc(Cl)c(Cl)c1 | 37.8% | 78.1% | 73.4% | 61.9% | 17.4% | 88.5% | 63% | 62% | 35.9% | 58% | 54.3% | 39% | 68.7% | 71.5% | -1.35% (active) | 48.9% | 23.3% | -48.9% (active) | 76% | 59.3%
2 | CN(C)c1nc(NCCNS(=O)(=O)c2ccc(C(=O)/C=C/c3ccc(F)cc3)cc2)nc(N2CCOCC2)n1 | 50.9% | 74% | 84.4% | 76.2% | 78.5% | 77.8% | 28.7% | 7.37% (active) | -55.7% (active) | 35% | 33.3% | 0.84% (active) | 84.8% | 36.4% | 76.6% | 73% | 79.2% | 12.2% | 70.1% | 12.7%
3 | Cc1cc(C)c2[nH]c(=O)c(C(c3nnnn3Cc3ccc4c(c3)OCO4)N3CCN(C)CC3)cc2c1 (stereo not given) | 105% | 102% | 107% | 111% | 112% | 99.9% | 120% | 105% | 97.9% | 114% | 103% | 107% | 110% | 112% | 114% | 101% | 104% | 104% | 110% | 111%
4 | COc1cc2cc(C(=O)N3C[C@@H](CCl)c4c3cc(OC(=O)N(CCC(=O)N3CCN(C)CC3)[C@H]3CCSSC3)c3ccccc43)[nH]c2c(OC)c1OC | -87% (active) | -15.3% (active) | -23% (active) | -17.8% (active) | -72.6% (active) | -7.53% (active) | -80.5% (active) | -37.3% (active) | -79.8% (active) | -65.7% (active) | -10.5% (active) | -8.96% (active) | -96.7% (active) | -74.8% (active) | -94.5% (active) | -10.3% (active) | -65.9% (active) | -80.3% (active) | -61.9% (active) | -77.2% (active)
5 | O=C(N/N=C/c1ccc(Cl)o1)c1[nH]c2ccc(Br)cc2c1-c1ccccc1 | -29.7% (active) | -42.1% (active) | 26.3% | -48.3% (active) | -70.8% (active) | 9.01% (active) | -59.8% (active) | -23.2% (active) | -57.7% (active) | -39.9% (active) | -49.1% (active) | 8.31% (active) | 2.82% (active) | -69.9% (active) | -62.6% (active) | 3.21% (active) | -19.3% (active) | -97.2% (active) | 17% | -3.48% (active)
6 | Cc1[nH]nc2ccc3nc(-c4cnn(CCO)c4)c4c(c3c12)CCCC4 | 52.7% | 28.6% | 53.8% | 65.6% | 26.6% | 35.9% | 18.9% | 49.3% | 38.7% | 47.5% | 37.9% | 38.5% | 41% | 40% | -6.62% (active) | 58.1% | 43.4% | 33.7% | 83.1% | 27.4%
7 | CCCCNc1ccc2c3c(cccc13)C(=O)N(NCC(O)COc1ccc3c(C)cc(=O)oc3c1)C2=O (stereo not given) | 87.4% | 87.5% | 91% | 97% | 92.6% | 78.2% | 83.2% | 87% | 101% | 92.2% | 89.2% | 75.8% | 110% | 81.4% | 91.6% | 79.6% | 95.5% | 91.8% | 106% | 90.6%
8 | Nc1ccc(-c2ccc3ncnc(N4CCc5cc(F)c(Cl)cc54)c3c2)cn1 | 29.4% | 18.4% | -2.2% (active) | 37.5% | 25.6% | 1.25% (active) | 15.4% | 14.2% | -69.8% (active) | 50% | 5.3% (active) | 12.9% | 3.74% (active) | 18.4% | -19.2% (active) | 24% | 7.68% (active) | 24.9% | 43.1% | 13.5%
9 | COC(=O)c1c(C(=O)OC)c2ccc3c4ccccc4ccc3n2c1C(=O)C(C)Br (stereo not given) | 33.4% | 61.7% | 83.4% | 67.1% | 17.2% | 53.5% | -55.9% (active) | 50.5% | 41.9% | 43.2% | 71.7% | 4.34% (active) | 37.9% | 33.1% | 32.8% | 69.3% | 78% | 17.2% | 57% | 46.5%
10 | Cc1ccc(S(=O)(=O)N(CCn2ccnc2[N+](=O)[O-])CCn2ccnc2[N+](=O)[O-])cc1 | 104% | 100% | 107% | 108% | 109% | 106% | 91.5% | 102% | 101% | 111% | 106% | 95.7% | 111% | 104% | 84.3% | 111% | 109% | 97.6% | 108% | 97.6%
11 | N/C(=N\c1nc2ccc([N+](=O)[O-])cc2s1)NC(=O)Nc1ccccc1Cl | 44.6% | 23.7% | 61.7% | 51.3% | 11.3% | 17.2% | 5.69% (active) | 9.92% (active) | -32% (active) | 49.3% | 45.5% | 13% | -17.1% (active) | 15% | 25% | 56.1% | 58.5% | 11.1% | 89.6% | 62.8%
12 | c1ccc(CSc2nnc(-c3ccc4nc(-c5ccccc5)[nH]c4c3)o2)cc1 | 68% | -40.1% (active) | 35.9% | -3.53% (active) | -41.3% (active) | 32.2% | 33.7% | -12.4% (active) | -17.3% (active) | 78.3% | 21.4% | 33.5% | 7.77% (active) | -12.8% (active) | -22.1% (active) | 8.24% (active) | 17.1% | -39.9% (active) | 57.6% | 41.5%
13 | CCC(=O)c1c2c(c3ccc4c5ccccc5ccc4n13)C(=O)c1ccccc1C2=O | 44.5% | 45.7% | 59.1% | 81.7% | 6.66% (active) | 117% | 86.8% | 31.7% | 96.4% | 75.8% | 20.3% | 96.7% | -87.5% (active) | 83% | 109% | 95.4% | 65.8% | 77.8% | 71.6% | 24.6%
14 | Clc1ccc(CNc2nc(SCCN3CCOCC3)nc3c2cnn3CC(Cl)c2ccc(Br)cc2)cc1 (stereo not given) | 49.4% | 62.6% | 83.8% | 58.6% | 25.1% | 48% | 48.5% | 23.4% | 39.6% | 5.78% (active) | 57.1% | 7.71% (active) | 1.86% (active) | 44.1% | 51.1% | 49.3% | 14.3% | 27.4% | 33.2% | 37.2%
15 | N#CC1=C(c2cccs2)Nc2c(c(-c3ccccc3)nn2-c2ccccc2)C12C(=O)Nc1ccccc12 (stereo not given) | 13.6% | 12.8% | 80.1% | -20% (active) | 5.58% (active) | -13.1% (active) | 5.69% (active) | 5.42% (active) | 1.25% (active) | 55.9% | 33.5% | 9.66% (active) | 26.9% | 34.2% | -13.4% (active) | 54.3% | 40.3% | -45.2% (active) | 88% | 14.6%
16 | CC[C@]12C=CCN3CC[C@]4(C(=C(C(=O)OC)C1)Nc1cc(OC)c([C@@H]5[C@H]6O[C@H]6[C@@]6(CC)CC(C(=O)OC)=C7Nc8cc(O)ccc8[C@@]78CCN5[C@@H]68)cc14)[C@@H]32 | -18.8% (active) | -58.1% (active) | 33.6% | 32.2% | -68.4% (active) | -41.9% (active) | -31.2% (active) | 17.2% | -8% (active) | -70.2% (active) | 23.2% | -3.65% (active) | -77.4% (active) | -54.2% (active) | -34.2% (active) | 22.3% | -47.2% (active) | -38.4% (active) | -10.2% (active) | -28.4% (active)

Reference: PubChem BioAssay (NCI)
